{"source": "PubChem BioAssay AID651918", "about": "(Vanderbilt Specialized Chemistry Center, 2012)", "target": "Histone deacetylase 1 (Homo sapiens) (UniProt Q13547)", "sequence (Q13547 whole entry, looked up, canonical isoform)": "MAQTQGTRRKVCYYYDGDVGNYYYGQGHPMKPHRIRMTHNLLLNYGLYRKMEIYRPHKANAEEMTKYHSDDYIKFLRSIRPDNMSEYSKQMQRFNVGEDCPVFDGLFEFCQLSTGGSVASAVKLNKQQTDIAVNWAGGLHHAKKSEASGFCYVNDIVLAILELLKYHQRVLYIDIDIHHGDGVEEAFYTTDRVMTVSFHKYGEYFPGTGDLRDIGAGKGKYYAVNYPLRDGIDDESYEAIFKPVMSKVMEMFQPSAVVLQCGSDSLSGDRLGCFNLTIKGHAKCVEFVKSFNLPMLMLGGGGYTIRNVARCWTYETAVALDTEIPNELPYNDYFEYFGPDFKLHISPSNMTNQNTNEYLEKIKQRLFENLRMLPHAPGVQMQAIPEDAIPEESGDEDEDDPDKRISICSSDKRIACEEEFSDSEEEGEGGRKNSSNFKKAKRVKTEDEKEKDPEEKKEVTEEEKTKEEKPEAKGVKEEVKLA", "experiment": "recombinant HDAC1 deacetylase inhibitors – biochemical, HDAC isoform panel, selectivity assay for E-cadherin restoration project, profiling panel (AID 651918)", "note": "Active and inactive are the calls of the source. No rule for the calls is given here."}
{"smiles": "O=C(NCCCNC(=O)c1ccc[nH]c1=O)c1cc(-c2ccccc2)on1", "values": [{"measurement": "outcome", "value": "inactive"}]}
